Assay outcomes: PubChem BioAssay, National Center for Advancing Translational Sciences (NCATS)
TSHR ag: qHTS Assay for Agonists of the Thyroid Stimulating Hormone Receptor. HEK293-CNG-TSHR cells (CNG channel as cAMP sensor), membrane potential dye, cAMP. Potency, µM (doses to about 57.1 µM), without a hit: at the highest dose activation, usual class: activators. 0.48% of 73,000 active. AID 926, 2007; active = well fitted activation curve with a large enough effect in the main read-out, with a control signal flat, not every such curve was filed as active; inconclusive = small, poorly fitted or top-dose-only effect, or a change in a side signal; inactive = no such curve, though single readings can be large or run the other way; % of control where 0% means no effect;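 note: the control signal comes from parental cells without the receptor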
Target sequence (P16473 whole entry, looked up): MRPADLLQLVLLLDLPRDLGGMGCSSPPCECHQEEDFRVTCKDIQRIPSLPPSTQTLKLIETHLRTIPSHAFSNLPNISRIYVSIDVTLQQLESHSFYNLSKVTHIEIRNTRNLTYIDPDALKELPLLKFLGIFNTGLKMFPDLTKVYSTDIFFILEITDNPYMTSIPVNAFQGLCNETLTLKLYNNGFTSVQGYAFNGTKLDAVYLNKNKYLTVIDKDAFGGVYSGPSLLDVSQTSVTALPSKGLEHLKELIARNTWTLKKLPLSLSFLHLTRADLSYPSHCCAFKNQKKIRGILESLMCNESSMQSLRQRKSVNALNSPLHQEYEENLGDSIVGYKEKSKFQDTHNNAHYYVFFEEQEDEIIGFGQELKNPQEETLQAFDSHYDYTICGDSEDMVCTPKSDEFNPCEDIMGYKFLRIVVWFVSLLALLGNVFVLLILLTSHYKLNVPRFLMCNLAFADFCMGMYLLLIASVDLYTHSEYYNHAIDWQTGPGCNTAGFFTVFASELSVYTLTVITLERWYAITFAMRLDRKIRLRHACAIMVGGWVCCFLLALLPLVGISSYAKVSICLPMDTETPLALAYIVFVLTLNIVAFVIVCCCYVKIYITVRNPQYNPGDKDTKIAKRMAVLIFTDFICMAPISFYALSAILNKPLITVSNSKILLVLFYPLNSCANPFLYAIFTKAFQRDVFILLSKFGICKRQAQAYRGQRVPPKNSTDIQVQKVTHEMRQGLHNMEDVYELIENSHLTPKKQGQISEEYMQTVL
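cAMP rise detected as CNG-channel membrane depolarization by fluorescent dye (emission 590 nm), 30 min after compound, following 60 min dye loading containing 100 uM RO 20-1724 at room temperature. Cells: TSHR/CNG HEK 293, with parental CNG HEK 293 as control.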
HEK293 cAMP ctrl: qHTS Assay for Agonists of the Thyroid Stimulating Hormone Receptor: Activators of Intracellular cAMP Concentrations in Parental HEK 293. parental HEK293 CNG cAMP sensor, membrane potential fluorescence. Potency, µM (series often up to 57.1 µM), for the others: top-dose activation, hits mostly activators. 2.5% of 73,000 active. AID 938, 2007; note: % of control where 0% means no effect; nearly all actives have a fitted effect of over 55% in size
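Parental HEK 293 cells stably expressing a modified CNG channel (no TSHR) report cAMP rise as membrane depolarization. Membrane potential dye with 100 uM RO 20-1724 was loaded for 60 min at room temperature, then compound added for 30 min; fluorescence read at 590 nm.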
UbGFP stabilizer: Ubiquitin-GFP Assay; Ubiquitin-GFP reporter cells, proteasome inhibition, GFP fluorescence; response scale: untreated = 0%, 10 µM MG-132 = 100%; Potency, µM (doses to about 45.9 µM), for inactives: at the top dose activation (GFP accumulation), hits mostly activators; 67,000 tested, under 10 active; AID 526, 2006; active = well fitted activation curve with a large enough effect, not every such curve was filed as active; inconclusive = small, poorly fitted or top-dose-only effect, or another doubt; inactive = no such curve, though single readings can be large or run the other way
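U2OS cells expressing ubiquitin(G76V)-GFP, seeded overnight in 0.5% FBS medium, then treated 4 hr at 37 C across 46 uM to 2.9 nM. GFP-positive cells counted by laser cytometry (488 ex/515 em); %activity scaled between basal and 10 uM MG-132.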
USP2a inhib: qHTS Assay for Inhibitors of Ubiquitin-specific Protease USP2a; USP2a enzymatic assay, qHTS inhibition; Potency, µM (highest dose often 38.3 µM), for the others: top-dose activity change, negative = inhibition, usual class: inhibitors; AID 927, 2007; 0.1% of 60,000 active; note: nearly all actives have a fitted effect of over 60% in size
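USP2 core (20 nM final) was preincubated with compound for 30 min at RT in 20 mM Tris-HCl pH 8.0, 2 mM CaCl2, 2 mM beta-mercaptoethanol; Ub-PLA2 (20 nM) plus NBD C6-HPC (20 uM) then added, fluorescence read after 2.5 h.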
Bst PK mod: Pyruvate Kinase | purified pyruvate kinase, luminescence ATP production; ribose 5-phosphate activator present at AC10 | Potency, µM | 1.2% of 51,000 active | AID 361, 2006; in the data active = potency below about 11 µM; inconclusive = mostly about 12 µM to 25 µM;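 the screen sought inhibitors and activators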;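 note: scaled between full activation by ribose 5 phosphate and full inhibition by luteolin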
GBA mod: Glucocerebrosidase | Lysosomal acid glucosylceramidase (Homo sapiens), P04062 | 1.1% of 48,000 active | purified enzyme, resorufin glucoside fluorescence (screen aimed at inhibitors), 20 min | Potency, µM; in the data active = potency below about 15 µM; inconclusive = mostly about 16 µM to 33 µM;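 note: the screen sought inhibitors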
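Wild-type enzyme at 0.2 nM final in 50mM citric acid/KH2PO4, 10mM sodium taurocholate, 0.01% tween-20, pH 5.9, with resorufin beta-D-glucopyranoside at 30 uM final. Compounds titrated, 20 min at RT, red fluorescence read; AC50 from titration.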
The depositor's hits bear a star; [ ] = dose if it differs, or a comment. This is a sample that favours compounds with a hit; in the whole collection about 4.1% have one here. Unless noted, calls come from the whole dose curve; as a rule, active = well fitted curve in the direction sought with a large enough effect; inconclusive = small, poorly fitted or top-dose-only effect, or another doubt; inactive = no such curve, though single readings can be large; an effect the other way counts as inactive or inconclusive. Potency is the fitted concentration of half-maximal effect.

`CCOc1ccc(-c2nnc(-c3ccncc3)o2)cc1` gave TSHR ag 5%, HEK293 cAMP ctrl 18%, UbGFP stabilizer -6%, USP2a inhib 8%, Bst PK mod 2.1* and GBA mod >77.
c1ccc(OCCSc2nnc3sc4ccccc4n23)cc1 was read as TSHR ag inconclusive, HEK293 cAMP ctrl inconclusive, UbGFP stabilizer -3%, USP2a inhib 0%, Bst PK mod inconclusive and GBA mod >77.
CC(=O)N[C@@H]1CONC1=O was read as TSHR ag 2%[11.4 µM], HEK293 cAMP ctrl 2%[11.4 µM] and UbGFP stabilizer -8%[9.17 µM].
For COc1ccc(-c2cc(C(=O)N/N=C/c3ccc(O)cc3)[nH]n2)cc1 the results were TSHR ag 10% and HEK293 cAMP ctrl -8%.
For CCOC(=O)CCc1c(C)c2ccc(OC(C)C(=O)OCC)c(C)c2oc1=O (centres undefined) the results were TSHR ag inconclusive, HEK293 cAMP ctrl 20µM*, UbGFP stabilizer 6%, USP2a inhib -6%, Bst PK mod >57 and GBA mod inconclusive.
`Cc1ccc(S(=O)(=O)NC(=O)NN2CCCCCC2)cc1` gave TSHR ag -6%[25.6 µM], HEK293 cAMP ctrl 10%[25.6 µM], UbGFP stabilizer 17%[20.5 µM], USP2a inhib 3% and Bst PK mod >26.
`CCOc1ccccc1NC(=O)CSc1ncnc2c1oc1ccccc12` gave TSHR ag inconclusive, HEK293 cAMP ctrl 25µM*, UbGFP stabilizer -1%, USP2a inhib 10%, Bst PK mod >57 and GBA mod inconclusive.
COc1ccc2[nH]cc(CCNc3nc(-c4cccnc4)nc4ccccc34)c2c1 was read as TSHR ag 4µM*, HEK293 cAMP ctrl -24%, UbGFP stabilizer -1% and USP2a inhib -107%.
For COc1cccc(C2=CC(c3ccc(OC)c(OC)c3OC)n3nnnc3N2)c1 (centres undefined) the results were HEK293 cAMP ctrl 3%, UbGFP stabilizer 0%, USP2a inhib 28%, Bst PK mod inactive and GBA mod >77.
For Cc1nc(NC2CCCCC2)c2nc(-c3ccccc3)n(CCCN(C)C)c2n1 the results were TSHR ag inconclusive, HEK293 cAMP ctrl inconclusive and UbGFP stabilizer 8%.
For O=C(OCc1c(Cl)cccc1Cl)c1cccnc1 the results were TSHR ag 19%, HEK293 cAMP ctrl 10%, UbGFP stabilizer -2%, USP2a inhib 3%, Bst PK mod 9.2* and GBA mod >77.
`COc1ccc(C(c2nnnn2C2CCCCC2)N2CCN(c3ccc(OC)cc3)CC2)cc1` (centres undefined) gave TSHR ag 18%, HEK293 cAMP ctrl 16%, UbGFP stabilizer -2%, USP2a inhib 14% and Bst PK mod >57.
CN(C)Cc1ccccc1-c1nc(N2CCOCC2)c2ccccc2n1 was read as TSHR ag inconclusive, HEK293 cAMP ctrl 7.9µM*, UbGFP stabilizer 13% and USP2a inhib -12%.
N#CCCn1c(=O)c(CCc2ccccc2)nc2cnc(N3CCOCC3)nc21 was read as TSHR ag 10%, HEK293 cAMP ctrl 15%, UbGFP stabilizer 9% and USP2a inhib 19%.
COc1ccc(-n2nc(C(=O)NCC(=O)N3CCN(c4ccccn4)CC3)c3ccccc3c2=O)cc1 was read as TSHR ag 5%, HEK293 cAMP ctrl 5%, UbGFP stabilizer 3%, USP2a inhib 27%, Bst PK mod 8.2* and GBA mod >77.
Screening CCOc1ccccc1NC(=O)N1CCCC1C(=O)Nc1nnc(CC)s1 (centres undefined) returned TSHR ag 5%, HEK293 cAMP ctrl 6%, UbGFP stabilizer 0%, USP2a inhib 15%, Bst PK mod >57 and GBA mod >77.
For O=C(NCCCCN1CCCC1)c1ccc(Cc2nc3ccccc3[nH]2)cc1 the results were TSHR ag -4% and HEK293 cAMP ctrl 11%.
Screening O=C(O)CSc1nc(-c2ccccc2)nc2c1oc1ccccc12 returned TSHR ag 6%, HEK293 cAMP ctrl 5%, UbGFP stabilizer -5%, USP2a inhib 0%, Bst PK mod inconclusive and GBA mod >77.
`COc1ccc(C(=O)N2c3ccc(F)cc3CCC2C)cc1OC` (centres undefined) gave TSHR ag -58%, HEK293 cAMP ctrl 16%, UbGFP stabilizer -6%, USP2a inhib 4%, Bst PK mod >57 and GBA mod >77.
`C#CCCCO/N=C1/C[C@@H](O)[C@@H](O)[C@@H]2[C@@H]3C(=O)N(C(C)(C)C)C(=O)[C@H]3CC[C@H]12` gave TSHR ag 4%[11.4 µM] and HEK293 cAMP ctrl 2%[11.4 µM].
Screening CCOc1ccccc1N1CCN(S(=O)(=O)c2ccc(Cl)s2)CC1 returned TSHR ag 23%, HEK293 cAMP ctrl 22%, UbGFP stabilizer -6%, USP2a inhib -9%, Bst PK mod inconclusive and GBA mod >77.
For Cc1n[nH]c(C)c1S(=O)(=O)N1CCCC(C(=O)NC2CCCCC2)C1 (centres undefined) the results were TSHR ag inconclusive, HEK293 cAMP ctrl 10µM* and UbGFP stabilizer 0%.
`COC(=O)[C@@]1(Cc2ccc(OC)cc2)[C@H]2c3cc(C(=O)N4CCCC4)n(CCc4ccc(OC)c(Br)c4)c3C[C@H]2CN1C(=O)c1ccccc1` gave TSHR ag inconclusive and HEK293 cAMP ctrl 5µM*.
`c1ccc(N(c2ccccc2)c2nc(N3CCCC3)nc(-n3ccnc3)n2)cc1` gave TSHR ag inconclusive, HEK293 cAMP ctrl inconclusive, UbGFP stabilizer 2%, USP2a inhib 1% and Bst PK mod >57.
Screening CCNc1ncc2nc(-c3ccc(Cl)cc3)c(=O)n(Cc3ccc(F)cc3)c2n1 returned TSHR ag 2%, HEK293 cAMP ctrl 1%, UbGFP stabilizer -1% and USP2a inhib 105%.
For COc1ccccc1-c1nn2c(C3COc4ccccc4O3)nnc2s1 (centres undefined) the results were TSHR ag inconclusive, HEK293 cAMP ctrl 25µM*, UbGFP stabilizer 3%, USP2a inhib inconclusive, Bst PK mod >57 and GBA mod >77.
COc1ccccc1C(c1nnnn1C(C)(C)C)N1CCCCCC1 (centres undefined) was read as TSHR ag 13%, HEK293 cAMP ctrl 28%, UbGFP stabilizer -1%, USP2a inhib -3%, Bst PK mod inconclusive and GBA mod >77.
For FC(F)(F)c1cc(NC(=S)N2c3ccccc3-n3cccc3[C@H]2c2cccnc2)cc(C(F)(F)F)c1 the results were TSHR ag 4%[11.4 µM], HEK293 cAMP ctrl 3%[11.4 µM] and UbGFP stabilizer 4%[9.17 µM].
For CCC(C)N(C(=O)Cn1nnc2ccccc21)C(C(=O)NCc1ccco1)c1cccc(OC)c1 (centres undefined) the results were TSHR ag inconclusive, HEK293 cAMP ctrl 16µM*, UbGFP stabilizer -2%, Bst PK mod >57 and GBA mod inactive.
For Cc1cccc(OCCCCCn2ccnc2)c1C the results were TSHR ag inconclusive, HEK293 cAMP ctrl 32µM*, UbGFP stabilizer 0% and USP2a inhib 9%.
`Cc1cccc(N(CC(=O)NC2CCCCC2)C(=O)c2c(C)noc2C)c1` gave TSHR ag inconclusive, HEK293 cAMP ctrl 16µM*, UbGFP stabilizer -5%, USP2a inhib 20%, Bst PK mod >57 and GBA mod >77.
Screening CC(C)=NO[C@@H](C)c1cc(-c2c(C)cc(C)cc2C)no1 returned TSHR ag 0%[11.4 µM] and HEK293 cAMP ctrl 23%[11.4 µM].
